# Assay outcomes from PubChem BioAssay.
# Rows were chosen to be rich in hits. Some 0.92% of all compounds tested hit in one or more screens of this group.
# LAP4 TOR yeast = modulators of LAP4-GFP expression in yeast, primary screen, S. cerevisiae, multiplex flow cytometry, MLPCN library; GFP response vs DMSO, % at 10 µM; 0.34% of 320,000 active; 3 h; median GFP as percent of DMSO wells; AID 2023, 2009;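 active = GFP response vs DMSO above a set limit, about the screen mean plus 3 SD, cut at about 150% in these data; inconclusive = under 70 cell events counted for the yeast strain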
# MEP2-GFP yeast = modulators of MEP2-GFP levels in yeast, primary screen, S. cerevisiae, multiplex flow cytometry, MLPCN library | 0.51% of 330,000 active | GFP response vs DMSO, % at 10 µM | S. cerevisiae MEP2-GFP strain, 3 h; 100% = DMSO control level;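 active = GFP response versus DMSO above a set limit, roughly screen mean plus 3 SD, cut at about 180% in these data; inconclusive = fewer than 70 cells counted for a yeast strain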;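 also: median GFP fluorescence of the barcode-gated MEP2-GFP cells per well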
# RPL19A-GFP yeast = RPL19A-GFP expression modulators in yeast, primary screen, cell-based, S. cerevisiae, multiplex flow cytometry, MLPCN; S. cerevisiae RPL19A-GFP strain, 3 h; hits give low values; percent response vs DMSO, % at 10 µM; 0.3% of 330,000 active;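 active = percent response vs DMSO below 50%; inconclusive = fewer than 70 events counted for the yeast strain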;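 also: median channel GFP fluorescence of the barcoded RPL19A-GFP strain; ratio of sample median GFP to plate DMSO average so 100% = DMSO; lower means less RPL19A-GFP as with rapamycin TOR inhibition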
# AGP1-GFP MLPCN = modulators of AGP1-GFP expression in yeast TOR pathway, primary screen, cell-based, multiplex flow cytometry, S. cerevisiae, MLPCN library; GFP response vs DMSO, % at 10 µM; 3 h; GFP as percent of DMSO wells; AID 2066, 2009; 0.02% of 320,000 active;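 active = GFP response relative to DMSO above a set limit, near screen average plus 3 SD, cut at about 150% in these data; inconclusive = fewer than 70 cells counted for the yeast strain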;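 also: median GFP channel fluorescence of the gated AGP1 strain per well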
# CIT2 TOR yeast = modulators of CIT2-GFP expression in yeast, primary screen, S. cerevisiae, GFP fusion, multiplex flow cytometry, MLPCN library. GFP response vs DMSO, % at 10 µM. AID 2029, 2009. S. cerevisiae CIT2-GFP strain, 3 h; 100 means same as DMSO wells. 0.065% of 320,000 active;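 active = GFP response relative to DMSO above a set limit, near the screen mean plus 3 SD, cut at about 150% in these data; inconclusive = Fewer than 70 cells measured for a yeast strain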;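 also: ratio of well median GFP fluorescence to mean of DMSO wells on the plate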
# * hit, by the source's call; ? = inconclusive; . = no result given; ! = repeats disagree; [ ] = another dose, or the depositor's remark.
SMILES,LAP4 TOR yeast,MEP2-GFP yeast,RPL19A-GFP yeast,AGP1-GFP MLPCN,CIT2 TOR yeast
COc1cc(OC)c(/C=C2\C(=O)Nc3ccccc32)c(OC)c1,141,102,100,78,68
Cc1cccc2c(SCC(N)=O)nc(-c3ccccc3)nc12,98,106,109,131,99
Cc1ccc(/C=C/C(=O)c2ccccc2)cc1,111,103,114,114,107
COC(=O)c1cccc(NC(=O)CCc2c(C)noc2C)c1,120,101,107,110,104
CC(C)c1nnc(SCC(=O)N2CCc3ccccc32)n1C,156*,166,108,.,126
CCOc1cc(/C=N/Nc2nc(C)cc(=O)[nH]2)ccc1O,107,187*,107,95,150
Clc1ccc(OCCn2cnc3ccccc32)c(Cl)c1,155*,95,89,90,69
COc1cccc2c1C(=O)c1c(O)c3c(c(O)c1C2=O)C[C@@](O)(C(=O)CO)C[C@@H]3O[C@H]1C[C@H](N)[C@@H](O)[C@H](C)O1,95,105,106,95,95
Cc1noc(C)c1S(=O)(=O)Nc1ccc(C#N)cc1,103,106,92,118,156*[may fluoresce green]
Cc1ccc(S(=O)(=O)N2CCCC(C(=O)NCc3ccccc3F)C2)cc1 (stereo unspecified),97,104,105,100,97
COc1ccc(-n2c(SCC(=O)Nc3ccc(C(=O)O)cc3)nnc2-c2cccs2)cc1,101,116,96,108,104
CCOC(=O)N1CCN(C(=O)CCc2nc3sc4c(c3c(=O)[nH]2)CCCC4)CC1,?,?,34*[may fluoresce violet],?,?
Cc1ccc(S(=O)(=O)NCCCCCC(=O)Nc2c(C)n(C)n(-c3ccccc3)c2=O)cc1,62,251*[may fluoresce violet],37*[may fluoresce violet],?,?
COc1ccc(N2C(=O)C(Cl)=C(Nc3ccc(OC)cc3OC)C2=O)cc1,84,91,95,89,79
CCC(=O)N/C(N)=N/c1nc2ccccc2o1,176*,110,87,100,92
COc1ccc(-n2nc3c(c2NC(=O)C(C)Oc2ccccc2)CS(=O)C3)cc1 (stereo unspecified),101,106,102,101,111
N#CC(C(=O)NCc1ccccc1)c1nc2ccccc2nc1N1CCCC1 (stereo unspecified),132,218*,104,96,123
COc1ccc(C2(c3ccc(OC)cc3)NC(=O)N(CC(=O)Nc3ccccc3C(F)(F)F)C2=O)cc1,94,102,103,97,92
O=S(=O)(c1ccc(Cl)nc1)N1CCCc2ccccc21,71,207*[may fluoresce violet],53,?,?
CC(=O)OC1C(OC(C)=O)N(C(C)=O)C(=O)N1C(C)=O (stereo unspecified),76,200*[may fluoresce violet],19*[may fluoresce violet],?,?
Cc1ccc2nc3c(cc(C(=O)NCc4ccco4)c(=N)n3C3CCCC3)c(=O)n2c1,?,?,26*[may fluoresce violet],?,?
O=C(Cc1ccc([N+](=O)[O-])cc1)Nc1ccc(Br)cn1,98,123,104,121,97
CCc1c(O)nc(SCC(=O)NCc2ccco2)[nH]c1=O,204*[may fluoresce violet],678*[may fluoresce violet],39*[may fluoresce violet],28,?
CN(C)c1c2ccccc2nc2c(F)c(F)c(F)c(F)c12,68,188*[may fluoresce violet],65,?,?
CCC(C)NCCCOc1cc(Cl)ccc1Cl (stereo unspecified),124,609*[may fluoresce violet],42*[may fluoresce violet],.,?
Cc1cccc(N(C(=O)Cc2cccs2)C(C(=O)NC2CCCC2)c2ccncc2)c1 (stereo unspecified),83,438*[may fluoresce violet],50,?,?
CC(=O)c1cc2c(cc1NS(=O)(=O)c1ccccc1Br)OCO2,99,608*[may fluoresce violet],59,23,?
Cc1ccc([N+](=O)[O-])cc1NCC(=O)NN,95,188*[may fluoresce violet],60,20,?
CC1(C)CCC[C@@]2(C)CC=C(C(=O)O)[C@@H]3C[C@]312,95,480*[may fluoresce violet],15*[may fluoresce violet],?,?
